Source: PubChem BioAssay (National Center for Advancing Translational Sciences (NCATS))
IL2 activator – activators of IL-2. IL-2 activation reporter assay, cell-based qHTS; stimulated with anti-CD3/CD4/CD28 beads; in transgenic mouse T cells. activation, % (series mostly up to about 46 µM). hit rate 0.065% among 360,000. AID 652025; in the data active = activation above about 50%; inconclusive = mostly about 30% to 49%; also: 0% is about no effect
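Using fluorescent plate cytometry, EGFP and DsRed are detected in transgenic mouse T cells stimulated 18 h at 37 degrees C with antibody-coated beads after 60 min compound pretreatment.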
PKM2 activator – activators of human pyruvate kinase M2. purified PKM2, Kinase-Glo ATP luminescence, activation; response scale: 0% is enzyme alone, no compound. hit rate 0.34% among 260,000. Potency, µM (series often up to 57.5 µM), without a hit: at the highest dose activation, hits mostly activators. P14618; also: potency is read from the fitted curve at half-maximal effect; % is scaled to controls: 0 for no effect and ±100 for the full control effect; nearly all actives have a fitted effect of over 55% in size
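ATP formation by purified human PK-M2, quantified via coupled luciferase luminescence after 1 h at room temperature with 0.1 mM ADP and 0.5 mM PEP final.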
EPAC2 ag – EPAC2 (human) agonism; Q8WZA2; EPAC2 activation, biochemical qHTS; response scale: 100% = 6.5 mM cAMP response; Potency, µM (series often up to 154 µM), inactives show top-dose activation, hits mostly activators; hit rate 0.079% among 360,000; AID 720711; also: potency is read from the fitted curve at half-maximal effect; nearly all actives have a fitted effect of over 50% in size
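Compounds were added across a concentration range to EPAC2 (100 nM), RAP1B-BODIPY-GDP (250 nM) and GDP (50 uM). After 5 min at room temperature, fluorescence was recorded at 5-min intervals for 30 min.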
EPAC1 antagonist – EPAC1 (human) antagonism; O95398; EPAC1 GEF assay, Rap1b-BODIPY-GDP exchange fluorescence; Potency, µM (highest dose often 115 µM), inactives show top-dose activity change, negative = inhibition, hits mostly inhibitors; hit rate 0.14% among 360,000; AID 720709;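 also: potency is read from the fitted curve at half-maximal effect; plate controls were vehicle for no effect and positive control for full effect; nearly all actives have a fitted effect of over 50% in size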
Target sequence (O95398 whole entry, looked up): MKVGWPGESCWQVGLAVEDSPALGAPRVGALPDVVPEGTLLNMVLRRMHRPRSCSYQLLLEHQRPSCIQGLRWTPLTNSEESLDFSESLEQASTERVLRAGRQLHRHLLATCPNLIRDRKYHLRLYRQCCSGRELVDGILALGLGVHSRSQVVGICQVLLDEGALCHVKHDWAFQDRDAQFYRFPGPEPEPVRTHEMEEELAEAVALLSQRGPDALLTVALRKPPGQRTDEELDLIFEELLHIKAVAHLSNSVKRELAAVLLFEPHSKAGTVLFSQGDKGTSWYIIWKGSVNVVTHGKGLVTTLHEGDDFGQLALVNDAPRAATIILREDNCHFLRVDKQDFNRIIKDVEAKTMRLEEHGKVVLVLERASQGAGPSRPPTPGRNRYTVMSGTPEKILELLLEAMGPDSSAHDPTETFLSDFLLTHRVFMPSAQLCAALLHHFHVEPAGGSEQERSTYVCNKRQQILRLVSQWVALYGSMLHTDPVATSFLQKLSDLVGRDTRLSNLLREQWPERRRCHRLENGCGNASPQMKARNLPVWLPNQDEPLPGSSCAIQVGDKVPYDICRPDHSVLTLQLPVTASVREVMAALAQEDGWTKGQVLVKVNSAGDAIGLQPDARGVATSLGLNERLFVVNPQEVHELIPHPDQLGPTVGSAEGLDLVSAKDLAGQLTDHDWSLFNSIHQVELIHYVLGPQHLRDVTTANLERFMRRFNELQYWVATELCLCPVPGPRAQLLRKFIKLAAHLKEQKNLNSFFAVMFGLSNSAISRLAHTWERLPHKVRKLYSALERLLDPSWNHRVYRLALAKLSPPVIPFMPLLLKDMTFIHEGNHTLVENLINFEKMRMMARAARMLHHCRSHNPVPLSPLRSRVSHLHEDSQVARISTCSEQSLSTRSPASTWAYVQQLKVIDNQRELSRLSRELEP
EPAC2 antagonist – blocks human EPAC2 exchange factor; Potency, µM (top dose mostly 114 µM), inactives show at the highest dose activity, negative = inhibition, hits mostly inhibitors; AID 720708; EPAC2 GEF exchange of Rap1B-BODIPY-GDP, fluorescence; Q8WZA2; hit rate 0.18% among 360,000; also: potency is read from the fitted curve at half-maximal effect; % is scaled to controls: 0 for no effect and ±100 for the full control effect; nearly all actives have a fitted effect of over 45% in size
EPAC1 agonist – EPAC1 (human) agonism; EPAC1 agonist qHTS, biochemical assay; response scale: 100% = response to 6.5 mM cAMP; hit rate 0.073% among 360,000; AID 720707; Potency, µM (top dose mostly 154 µM), for the others: at the top dose activation, most hits filed as activators; also: potency is read from the fitted curve at half-maximal effect; nearly all actives have a fitted effect of over 60% in size
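Nucleotide exchange assay: 100 nM EPAC1 with 250 nM Rap1B loaded with BODIPY-GDP and 50 uM GDP, room temperature. Fluorescence (480/540 nm) read every 5 min for 30 min; signal change normalized to 6.5 mM cAMP as full agonist.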
Numbers without * were called inactive; i = inactive; ? = inconclusive; · = not tested or not shown; [ ] = remark or other dose. This is a sample that favours compounds with a hit; in the whole collection about 0.64% have one here. Unless noted, calls follow the shape of the dose curve; as a rule, active = well fitted curve in the direction sought with a large enough effect; inconclusive = small, poorly fitted or top-dose-only effect, or another doubt; inactive = no such curve, though single readings can be large; an effect the other way counts as inactive or inconclusive.

SMILES	IL2 activator	PKM2 activator	EPAC2 ag	EPAC1 antagonist	EPAC2 antagonist	EPAC1 agonist
Cc1c(C)c2cc(Cl)c(OCc3nn[nH]n3)cc2oc1=O	1	28µM*	10%	-6%	0%	1%
C/C=C\C=C/C(=O)Nc1cccc(C2=NOC3(C2)C[C@H](C(N)=O)N(C(=O)c2ccc(OC)cc2)C3)c1 (some centres not stated)	3	14µM*	7%	?	-6%	-5%
Nn1c(SCC(=O)NC2CCCCCC2)nnc1-c1ccco1	-1	·	-8%	5%	6%	3%
COc1ccc(OCc2nnc(SCC(=O)Nc3ccccc3Cl)o2)cc1	4	·	0%	-1%	0%	-9%
O=C(CSc1n[nH]c(-c2ccccc2)n1)c1ccc(O)c(O)c1	-2	1%	10%	35µM*	1%	-1%
Cc1cc(C)c(C)c(S(=O)(=O)NCC(=O)Nc2ccc(F)cc2)c1C	-4	-3%	8%	19%	-9%	-7%
Cc1ccc(C(=O)NN2C(=O)/C(=C/c3cn(C)c4ccccc34)SC2=S)cc1	-2	-19%	4%	-1%	17%	100µM*
COc1ccc(F)cc1S(=O)(=O)N1CCC2(CC1)OCCN2S(=O)(=O)c1cccs1	-2	·	5%	-2%	20%	7%
COC(=O)c1cc2c(=O)n3ccccc3nc2n(Cc2cccnc2)c1=N	5	·	1%	4%	10%	4%
Cc1cccc2cc3c(N)c(C(=O)Nc4ccc(N5CCOCC5)cc4)sc3nc12	2	-1%	28%	-4%	-1%	14%
Cc1ccc(-c2cc(C(=O)Nc3ccc4c(c3)OCCO4)c3ccccc3n2)cc1	0	-9%	7.9µM*	-5%	-14%	8%
Cc1ccccc1NC(=O)CSc1ccc(-c2ccco2)nn1	0	13%	3%	0%	-2%	2%
Clc1ccc(Cl)c(-c2nn3c(COc4ccccc4)nnc3s2)c1	3	-16%	-19%	8%	10%	0%
CCCc1cc2c(cc1N(C)S(=O)(=O)c1ccccc1)OCO2	-1	·	9%	-16%	28µM*	10%
CN1C/C(=C\c2ccc(N3CCOCC3)cc2)C(=O)/C(=C/c2ccc(N3CCOCC3)cc2)C1	6	8%	?	13%	8%	22%
CCS(=O)(=O)N1CCN(S(=O)(=O)c2ccc3c(c2)OCCO3)CC1	0	3.5µM*	13%	37%	0%	-2%
COc1ccc(C2CCc3cc4c(cc3C2=NO)OCO4)cc1OC (configuration not stated)	-2	·	9%	5%	?	7%
O=S(=O)(NCCc1c[nH]c2ccccc12)c1ccc(F)cc1	-1	·	4%	-15%	-12%	-8%
Cc1ccc(S(=O)(=O)CC(=O)Nc2nccs2)cc1	-1	·	6%	-3%	5%	14%
COc1cc(C(c2c(C(=O)O)[nH]c3ccccc23)c2c(C(=O)O)[nH]c3ccccc23)ccc1OCc1ccccc1	0	0%	-4%	40µM*	-26%	1%
CCOC(=O)C1CCN(c2nc(N)c3c(N)nc(SCC(=O)O)cc3c2C#N)CC1	2	10µM*	10%	?	0%	10%
O=C(C1=NN(c2ccccc2)C2C(=O)N(c3cccc(Cl)c3)C(=O)C12)c1ccccc1 (configuration not stated)	-2	-4%	10%	50µM*	32%	-82%
CCn1c2ccccc2c2cc(NC(=O)c3coc(=O)c(Br)c3)ccc21	·	-2%	·	·	·	·
Cc1ccc(/C=c2/sc3nnc(-c4ccccc4Cl)n3c2=O)o1	0	8.9µM*	7%	-27%	-18%	6%
O=c1cc(CSc2nnc(COc3ccccc3Cl)o2)nc2sccn12	-2	25µM*	7%	6%	0%	5%
SMILES	IL2 activator	PKM2 activator	EPAC2 ag	EPAC1 antagonist	EPAC2 antagonist	EPAC1 agonist
CN(C)CCCN(C(=O)c1ccc([N+](=O)[O-])s1)c1nc2cc3c(cc2s1)OCCO3	2	-10%	?	-10%	?	-9%
Cc1cccc(OCC(=O)OCC(=O)N2CCN(C(=O)c3ccco3)CC2)c1C	-2	·	12%	5%	-5%	0%
CC(=O)[C@@]1(O)Cc2c(O)c3c(c(O)c2[C@H](O[C@H]2C[C@H](N)[C@H](O)[C@H](C)O2)C1)C(=O)c1ccccc1C3=O	0	·	?	143%	178%	28µM*
O=[N+]([O-])c1ccc(Sc2nnnn2-c2ccccc2)nc1	-1	18µM*	11%	-14%	5%	0%
COc1ccccc1CCNC(=O)C(=O)NCC1OCCN1S(=O)(=O)c1cc(F)ccc1F (configuration not stated)	-2	-2%	9%	1%	14%	1%
Cc1cc(-c2ccccc2C(=O)O)on1	-4	19%	4%	7%	1%	4%
COc1cc(NS(=O)(=O)c2cc3[nH]c(=O)c(=O)[nH]c3cc2C)cc(OC)c1OC	2	7.1µM*	8%	?	3%	-6%
C[C@@H]1CN([C@H](C)CO)C(=O)CCCn2cc(nn2)CO[C@H]1CN(C)C(=O)Nc1cccc2ccccc12	-3	·	-4%	10%	7%	5%
Cc1cc(C)c2nc(C)cc(Nc3ccc(C(=O)NCCO)cc3)c2c1	-2	-1%	6%	-2%	20µM*	-10%
CN(C)CCCN(C(=O)c1cc2cc([N+](=O)[O-])ccc2s1)c1nc2cc3c(cc2s1)OCCO3	-1	·	27%	?	50µM*	19%
COc1cccc(/C(O)=C/c2nc3ccc(C(=O)NCCc4ccc(Cl)cc4)cc3[nH]c2=O)c1	?	1%	112µM*	-10%	52%	?
Cc1ccc(C)c(S(=O)(=O)N2CCN(C(=O)[C@H](Cc3ccccc3)NC(=O)c3ccco3)CC2)c1	1	·	8%	10%	4%	11%
CCc1nc2c(OCc3ccc(OC)cc3)cccn2c1N(C)C(=O)c1ccc(OC)cc1	1	·	16%	7%	?	4%
O=C(COC(=O)c1cccs1)Nc1nnc(-c2ccccc2)o1	-3	·	0%	-3%	2%	-2%
CC1C(=O)N(Cc2cn(CCC3OCCO3)nn2)CCS(=O)(=O)N1Cc1ccc(-c2ccc(Cl)c(Cl)c2)cc1 (configuration not stated)	-4	·	6%	-4%	3%	3%
COc1ccc(-c2cc(C(F)(F)F)c3c(N)c(C(=O)NCCSC)sc3n2)cc1	119*	-2%	16%	0%	21%	7%
